For 16 compounds, growth results are on record in PubChem BioAssay (NCI).

Holding throughout (experiment): NCI-60 one-dose screen, 48 h (100 = growth as untreated, 0 = no growth, -100 = all killed)
What all share (conditions): 10 µM

Experiment [1] relates to NCI-H23 lung.
Experiment [2] deals with NCI-H226 lung.
The test system of experiment [3] is NCI-H322M lung.
Experiment [4] deals with HOP-62 NSCLC.
Experiment [5] concerns NCI-H460 lung.
The subject of experiment [6] is HOP-92 NSCLC.
Experiment [7] relates to NCI-H522 lung.
Experiment [8] concerns A549/ATCC NSCLC.
Experiment [9] deals with 786-0 renal.
Experiment [10] has as its system COLO 205 colon.

Compounds without any hit were thinned out: in the full panel of roughly 83,000, 20% have a hit.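 Each cell line was grown in a 96-well plate and treated with one concentration of compound for 48 hours. Values below 10 were considered active.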 A number with no mark means an inactive call. Calls of active or inactive are those of the source.

For the compound `COc1ccc2[nH]c(=O)c(CSc3nccc(-c4ccc(Cl)cc4)n3)cc2c1`, the growth is 33.9% in [1]; -26.1% (active) in experiment [2]; 44.9% in experiment [3]; 32.9% in experiment [4]; 9.38% (active) in experiment [5]; 4.58% (active) in experiment [6]. Also, the growth in experiment [7] is -32.2% (active); in experiment [8], 2.57% (active); in experiment [9] it was -28.6% (active); in experiment [10] it was 20.5%.

Regarding `Cc1noc2c(Cc3ccccc3)nn(CC(=O)N/N=C/c3ccc(Br)cc3)c(=O)c12`, the growth in experiment [1] is 69.9%; in [2], 32.5%; in experiment [3], 102%; in experiment [4] it was 43.3%; in [5] it was 13.1%; in [6], 35.1%. Further, the growth in experiment [7] was 74.4%; in [8] it was 18.1%; in experiment [9] it was -24.9% (active); in [10], 39.7%.

As to `O=C1NC(=NC23CC4CC(CC(C4)C2)C3)N/C1=C\c1ccc2ncccc2n1`, the growth in experiment [1] was -53.7% (active); in [2], -15.6% (active); in experiment [3] it was -10.2% (active); in [4] it was -5.42% (active); in [5], -8.97% (active); in [6], -14.6% (active). Also, the growth in experiment [7] was -20.6% (active); in [8] it was 2.65% (active); in experiment [9], 2.78% (active); in [10], -19.3% (active).

Take `O=C(Nc1ccc(Cl)c(C(F)(F)F)c1)c1cncc(C#Cc2cnc3ccc(N4CCOCC4)nn23)c1`: the growth in experiment [1] is -18.7% (active); in experiment [2], -32.8% (active); in experiment [3], 6.5% (active); in experiment [4] it was 11.1%; in experiment [5] it was 29.3%; in experiment [6] it was -48.6% (active). Also, the growth was -11.3% (active) in experiment [7], 16.1% in [8], -28.5% (active) in experiment [9] and 11.9% in experiment [10].

Regarding `O=C(CSc1ccc(-c2ccc(Cl)cc2)nn1)Nc1ccc(Cl)c(C(F)(F)F)c1`, the growth is 73.6% in experiment [1]; 76.1% in experiment [2]; 89.1% in experiment [3]; 57.4% in [4]; 98.6% in [5]; 75.8% in experiment [6]. Moreover, the growth was 55.1% in experiment [7], 70.5% in experiment [8], 80.6% in experiment [9] and 74.8% in experiment [10].

For the compound `COc1ccc(NC(=O)CSc2nnc(-c3ccc4nc(-c5ccc(Cl)cc5)[nH]c4c3)o2)cc1`, the growth is -9.49% (active) in [1]; 80.3% in [2]; 45.8% in experiment [3]; 74.6% in experiment [4]; 10.7% in [5]; 102% in experiment [6]. In addition, the growth in [7] was 22.6%; in experiment [8] it was 66%; in experiment [9], 22.5%; in experiment [10], 96.8%.

For `C=C(c1ccc(OC)c(N)c1)c1cc(C)nc2ccccc12`, the growth in [1] is 12.3%; in [2], 22.8%; in [3], 37.8%; in experiment [4] it was 30.9%; in experiment [5], -4.48% (active); in experiment [6] it was 53.8%. The growth was -29.4% (active) in [7], 19.9% in [8], 22.6% in experiment [9] and -79.8% (active) in experiment [10].

For `Nc1n[nH]c2cccc(C#Cc3cccc(NC(=O)Nc4cc(C(F)(F)F)cc(C(F)(F)F)c4)c3)c12`, the growth in experiment [1] was -88.4% (active); in experiment [2], -52.6% (active); in experiment [3], -22.4% (active); in experiment [4], -55.3% (active); in experiment [5], -56.8% (active); in experiment [6], -71.5% (active). For the same compound, the growth in experiment [7] was -58.4% (active); in experiment [8] it was -35.3% (active); in experiment [9] it was -20.3% (active); in [10], -77.5% (active).

Consider `COc1ccc2c3nc4cc(C)c(C)cc4nc3n(CCN(C)C)c2c1`, for which the growth in [1] is 8.28% (active); in experiment [2] it was 12.1%; in experiment [3], 0.682% (active); in [4], 8.8% (active); in [5] it was -50.6% (active); in experiment [6], 27.1%. Further, the growth in [7] is -22.4% (active); in experiment [8] it was -59.8% (active); in experiment [9], -42.7% (active); in [10], 62.5%.

Turning to `O=C(NO)c1ccc(CNc2nc(-c3ccccc3)c3ccccc3n2)cc1`, the growth in experiment [1] is -49% (active); in experiment [2], 6.26% (active); in [3], 11%; in experiment [4] it was 0.931% (active); in experiment [5], 4.48% (active); in experiment [6] it was -35.6% (active). Also, the growth in experiment [7] is -30.9% (active); in experiment [8], 12.3%; in experiment [9], 10.9%; in experiment [10], -80.4% (active).

On to `COc1ccc(C(=O)/C=C/c2cc(F)cc(C(F)(F)F)c2)cc1S(N)(=O)=O`, for which the growth is -74.8% (active) in [1]; -29.3% (active) in experiment [2]; -3.66% (active) in experiment [3]; -47.4% (active) in experiment [4]; -25.3% (active) in [5]; -9.39% (active) in experiment [6]. Besides, the growth in experiment [7] was -79.6% (active); in experiment [8], 3.37% (active); in [9], -81% (active); in [10], -53.1% (active).

As to `COc1ccc(CN2[C@H](C(=O)NCc3ccc(C(=O)NO)cc3)Cc3c([nH]c4ccccc34)[C@H]2C2CC2)cc1`, the growth is 52.3% in experiment [1]; 55.8% in [2]; 59.4% in experiment [3]; 63.1% in experiment [4]; 33.6% in [5]; 40.1% in experiment [6]. Also, the growth in experiment [7] was 22.2%; in [8] it was 61.3%; in experiment [9], 61.7%; in [10], 47.3%.

Consider `O=C(CNc1nc(-c2ccccc2)cs1)Nc1ccc(Br)cc1`, for which the growth in [1] was -90.8% (active); in experiment [2], -58.6% (active); in experiment [3], -99.5% (active); in [4], -78.8% (active); in experiment [5], -61.5% (active); in experiment [6] it was -71.5% (active). Moreover, the growth was -77.8% (active) in experiment [7], -82.3% (active) in [8], -73.2% (active) in experiment [9] and -77.4% (active) in [10].

Take `CN1CCc2c(sc3ncnc(N/N=C/c4cn(-c5ccccc5)nc4-c4ccc(Br)cc4)c23)C1`: the growth in experiment [1] is 8.68% (active); in experiment [2], 81.2%; in experiment [3], 33.5%; in experiment [4], 54.6%; in experiment [5] it was 18.7%; in experiment [6] it was 71.8%. The growth in [7] is 54.7%; in [8], 25.3%; in [9], 65.7%; in experiment [10], 5.81% (active).

In the case of `CC1(c2ccccc2)NC(=O)N(CC(=O)Nc2ccc(C(=O)/C=C/c3ccc(Br)cc3)cc2)C1=O` (stereo not given), the growth is 64.4% in [1]; 43.4% in experiment [2]; 78.1% in experiment [3]; 61.9% in [4]; 59.5% in experiment [5]; 25.1% in experiment [6]. In addition, the growth in experiment [7] was 64.3%; in experiment [8], 38.9%; in [9] it was 12.8%; in experiment [10], 64.1%.

`COC[C@@H](CC(C)C)N=C1N/C(=C\c2ccc3ncsc3c2)C(=O)N1C`: the growth was -17.7% (active) in [1]; 11.4% in experiment [2]; 9.12% (active) in experiment [3]; -9.28% (active) in experiment [4]; 21.2% in experiment [5]; 19.1% in experiment [6]. The growth is -29.6% (active) in [7], 15.9% in experiment [8], 14.9% in [9] and -28.4% (active) in experiment [10].
